Assay results taken from PubChem BioAssay (Tox21).
Several values for one entry are separate records, joined by “and”; a condition that tells them apart may be missing. Equal values may be shown once. Inconclusive results are not listed. Where a call stands in place of a potency, no number is given. Some structures have more than one record in an assay (separate samples or runs), and their calls can disagree. Activity calls are given as the source filed them. Calls come from the whole dose curve; as a rule, active = well fitted curve in the direction sought with a large enough effect in the repeat runs; inconclusive = weak or mixed curves; inactive = no such curve, though single readings can be large; an effect the other way counts as inactive or inconclusive.

Experiments:
[1] = Caspase-3/7 induction in HepG2 cells by small molecules, qHTS assay (AID 1346978); note: nearly all actives have a fitted effect of over 15% in size; note: potency is the fitted concentration of half-maximal effect
How it was run: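 Caspase-3/7 induction was measured by Caspase-Glo 3/7 luminescence (30 min, room temperature) after a 17 hr compound exposure of wild-type HepG2 cells seeded at 2,000 per well and pre-incubated 5 hr.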

[2] = Caspase-3/7 induction in CHO-K1 cells by small molecules, qHTS cell viability counter screen (AID 1346979); note: nearly all actives have a fitted effect of over 35% in size; note: potency is the fitted concentration of half-maximal effect
How it was run: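 Following a 5hr settling period, CHO-K1 cells at 1,500 per well received DMSO-dissolved compounds. Cell viability was quantified 16hr later by CellTiter-Fluor fluorescence, measured after 1hr with reagent at 37C.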

[3] = Caspase-3/7 induction in CHO-K1 cells by small molecules, qHTS assay (AID 1346980); note: nearly all actives have a fitted effect of over 15% in size
How it was run: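 Luminescent Caspase-Glo 3/7 read (30min, room temperature) quantified apoptosis induction. Cells were wild-type CHO-K1, treated with compound for 17hr at 37 C and 5% CO2.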

[4] = Caspase-3/7 induction in HepG2 cells by small molecules, qHTS cell viability counter screen (AID 1346981); note: nearly all actives have a fitted effect of over 30% in size; note: potency is the fitted concentration of half-maximal effect
How it was run: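 Wild-type HepG2 cells (2,000/well) were allowed to settle for 5 hr at 37 C, 5% CO2, then dosed with compounds in DMSO by pin transfer. After 16 hr at 37 C, CellTiter-Fluor was added and fluorescence read 1 hr later.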

[5] = biological target: Nuclear receptor subfamily 1 group I member 2 (Homo sapiens) (UniProt O75469); test: Human pregnane X receptor (PXR) small molecule agonists, qHTS assay (AID 1346982); note: nearly all actives have a fitted effect of over 35% in size; note: potency is the fitted concentration of half-maximal effect
How it was run: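 PXR-Luc HepG2 cells (CYP3A4 promoter-driven luciferase) were seeded in medium with 5% charcoal-stripped FBS, left 5 hr at 37 C, then exposed to compounds in DMSO for 24 hr. Luminescence was read after ONE-Glo addition.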

[6] = biological target: Nuclear receptor subfamily 1 group I member 2 (Rattus norvegicus) (UniProt Q9R1A7); test: Rat pregnane X receptor (rPXR) activation by small molecules, qHTS assay (AID 1346983); details: rPXR luciferase reporter cells, One-Glo luminescence, 24 h; max activation: stronger effect = higher value; note: nearly all actives have a fitted effect of over 20% in size
How it was run: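 Luminescent readout (One-Glo luciferase, 30 min room temperature) followed 24 hr compound treatment at 37 C of rPXR cells plated 2,000 per well and preincubated 5hr; qHTS format with compounds delivered in DMSO.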

[7] = biological target: Nuclear receptor subfamily 1 group I member 2 (Homo sapiens) (UniProt O75469); test: CYP3A4 induction through human pregnane X receptor (PXR) by small molecules, qHTS assay (AID 1346984); note: nearly all actives have a fitted effect of over 40% in size; note: potency is the fitted concentration of half-maximal effect
How it was run: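 DPX-2 cells (HepG2 co-transfected with PXR and CYP3A4 promoter-luciferase) treated with compounds 24 h at 37C; luciferin-IPA CYP3A4 substrate 3uM final added for 3 h, then One-Glo; luminescence read. qHTS format.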

[8] = biological target: Nuclear receptor subfamily 1 group I member 2 (Homo sapiens) (UniProt O75469); test: Human pregnane X receptor (PXR) activation by small molecules, qHTS assay (AID 1346985); note: nearly all actives have a fitted effect of over 40% in size; note: potency is the fitted concentration of half-maximal effect
How it was run: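 DPX-2 cells (HepG2 co-transfected with a PXR response element and a CYP3A4-promoter luciferase construct) were seeded at 2,000 per well, rested 5 hr at 37C, then exposed to DMSO-dissolved compounds for 24 hr. Activation was read as luciferase luminescence.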

[9] = biological target: Cytochrome P450 2D6 (Homo sapiens) (UniProt P10635); test: Cytochrome P450 Family 2 Subfamily D Member 6 (CYP2D6) small molecule antagonists: luciferase reporter qHTS assay (AID 1671196); note: nearly all actives have a fitted effect of over 50% in size; note: potency is the fitted concentration of half-maximal effect
How it was run: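 CYP2D6 enzyme–substrate mix was held with compound for 10 min at room temperature, then NADPH regeneration solution was added and the reaction ran 1 h at room temperature. Luciferin product was detected by luminescence after 20 min with detection reagent.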

[10] = biological target: Cytochrome P450 2C19 (Homo sapiens) (UniProt P33261); test: Cytochrome P450 Family 2 Subfamily C Member 19 (CYP2C19) small molecule antagonists: luciferase reporter qHTS assay (AID 1671197); note: nearly all actives have a fitted effect of over 65% in size; note: potency is the fitted concentration of half-maximal effect
How it was run: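 Inhibition of CYP2C19 was scored from loss of luminescence in a P450-Glo proluciferin substrate assay, NADPH-started and run 1 h at 37C, with ketoconazole as positive control.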

Nuclear receptor subfamily 1 group I member 2 (Rattus norvegicus), sequence (Q9R1A7 whole entry, looked up): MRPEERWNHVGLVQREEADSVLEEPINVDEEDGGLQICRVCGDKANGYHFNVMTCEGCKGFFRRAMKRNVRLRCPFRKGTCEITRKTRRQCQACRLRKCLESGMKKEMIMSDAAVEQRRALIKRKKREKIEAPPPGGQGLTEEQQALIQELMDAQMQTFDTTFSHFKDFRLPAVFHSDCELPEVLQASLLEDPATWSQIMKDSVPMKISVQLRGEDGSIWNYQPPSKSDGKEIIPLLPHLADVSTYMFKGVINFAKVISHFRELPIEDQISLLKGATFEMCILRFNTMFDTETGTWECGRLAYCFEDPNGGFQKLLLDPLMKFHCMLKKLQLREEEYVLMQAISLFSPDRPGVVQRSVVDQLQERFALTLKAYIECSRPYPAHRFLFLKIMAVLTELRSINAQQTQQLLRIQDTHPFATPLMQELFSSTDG
Cytochrome P450 2D6 (Homo sapiens), sequence (P10635 whole entry, looked up): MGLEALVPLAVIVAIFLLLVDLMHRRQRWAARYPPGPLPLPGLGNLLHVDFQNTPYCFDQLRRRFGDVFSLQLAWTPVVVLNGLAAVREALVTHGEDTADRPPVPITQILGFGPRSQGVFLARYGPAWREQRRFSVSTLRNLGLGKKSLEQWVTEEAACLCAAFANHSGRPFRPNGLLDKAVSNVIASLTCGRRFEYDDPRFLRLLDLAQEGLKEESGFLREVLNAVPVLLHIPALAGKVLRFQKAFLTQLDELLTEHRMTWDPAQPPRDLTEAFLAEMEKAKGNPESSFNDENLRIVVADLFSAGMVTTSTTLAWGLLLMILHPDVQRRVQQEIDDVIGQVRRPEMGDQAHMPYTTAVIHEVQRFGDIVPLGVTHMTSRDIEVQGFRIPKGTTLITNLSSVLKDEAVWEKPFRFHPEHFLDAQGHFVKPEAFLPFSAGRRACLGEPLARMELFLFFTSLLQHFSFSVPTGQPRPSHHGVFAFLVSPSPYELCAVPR
Cytochrome P450 2C19 (Homo sapiens), sequence (P33261 whole entry, looked up): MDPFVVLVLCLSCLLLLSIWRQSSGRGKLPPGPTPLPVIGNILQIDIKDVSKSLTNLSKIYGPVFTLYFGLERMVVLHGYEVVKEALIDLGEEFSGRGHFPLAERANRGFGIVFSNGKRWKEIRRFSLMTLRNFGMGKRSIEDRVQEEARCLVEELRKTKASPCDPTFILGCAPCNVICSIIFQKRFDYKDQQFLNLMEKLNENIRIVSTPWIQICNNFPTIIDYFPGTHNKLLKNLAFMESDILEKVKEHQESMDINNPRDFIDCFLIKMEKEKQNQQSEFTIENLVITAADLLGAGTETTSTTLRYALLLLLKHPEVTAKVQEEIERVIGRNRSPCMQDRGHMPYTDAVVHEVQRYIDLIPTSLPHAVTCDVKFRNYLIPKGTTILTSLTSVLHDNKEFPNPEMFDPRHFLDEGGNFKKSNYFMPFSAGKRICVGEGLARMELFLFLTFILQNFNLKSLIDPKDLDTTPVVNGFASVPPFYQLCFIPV
Nuclear receptor subfamily 1 group I member 2 (Homo sapiens), sequence (O75469 whole entry, looked up): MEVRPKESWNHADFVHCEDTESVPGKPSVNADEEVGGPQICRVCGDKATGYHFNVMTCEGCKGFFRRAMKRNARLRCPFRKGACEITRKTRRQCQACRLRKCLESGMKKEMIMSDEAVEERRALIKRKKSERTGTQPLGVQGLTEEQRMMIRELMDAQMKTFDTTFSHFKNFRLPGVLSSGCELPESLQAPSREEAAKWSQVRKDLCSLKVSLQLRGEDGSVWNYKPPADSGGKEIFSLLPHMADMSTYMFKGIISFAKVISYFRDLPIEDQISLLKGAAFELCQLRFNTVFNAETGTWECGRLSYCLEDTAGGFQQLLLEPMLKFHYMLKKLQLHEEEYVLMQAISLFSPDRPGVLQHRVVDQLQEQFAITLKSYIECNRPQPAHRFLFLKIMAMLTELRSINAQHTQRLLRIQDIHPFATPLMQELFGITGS

Row | Compound | Potency [1] | Potency [2] | outcome [3] | Potency [4] | Potency [5] | max activation [6] | Potency [7] | Potency [8] | Potency [9] | Potency [10]
1 | CCCCCCCCOc1ccc(C(=O)c2ccccc2)c(O)c1 | inactive | inactive | inactive | inactive | inactive | -2.91% (inactive) | inactive | inactive | inactive | inactive and 35.6 µM (active)
2 | COc1cc(O)c(C(=O)c2ccccc2)cc1S(=O)(=O)O | inactive | inactive and 13.3 µM (active) | inactive | inactive | inactive | -1.72% (inactive) | inactive | inactive | inactive | 78.8 µM (active) and inactive
3 | COc1ccc(O)cc1 | inactive | inactive | inactive | inactive | inactive | -2.37% (inactive) | inactive | inactive | 27.2 µM (active) and inactive | 34.3 µM (active) and inactive
4 | Cc1ccc(O)c(-n2nc3ccccc3n2)c1 | inactive | inactive | inactive | inactive | 27.1 µM (active) and 27.3 µM (active) and 23.7 µM (active) | -1.88% (inactive) | inactive | 14.1 µM (active) | 31.5 µM (active) and 35.6 µM (active) and 30.9 µM (active) | 7.05 µM (active) and 10 µM (active)
5 | CC(C)=CCC/C(C)=C/CO | inactive | inactive | inactive | inactive | – | – | – | – | – | –
6 | NC(=O)c1ccc([N+](=O)[O-])cc1Cl | inactive | inactive | inactive | inactive | inactive | 2.53% (inactive) | inactive | inactive | inactive | inactive
7 | CC(O)COc1ccccc1 (configuration not stated) | inactive | inactive | inactive | inactive | inactive | -1.1% (inactive) | inactive | inactive | inactive | inactive
8 | CCCCCCCC(=O)OCC(O)CO (configuration not stated) | inactive | inactive | inactive | inactive | inactive | -5.07% (inactive) | inactive | inactive | 39.9 µM (active) | 79.6 µM (active)
9 | CC1(C)O[C@@H]2[C@@H](CO[C@@]3(COS(N)(=O)=O)OC(C)(C)O[C@@H]23)O1 | inactive | inactive | inactive | inactive | inactive | -4.73% (inactive) | inactive | inactive | inactive | 4.9 µM (active)
10 | CC(C)(C)CC(C)(C)c1ccc(O)c(-n2nc3ccccc3n2)c1 | inactive | inactive | inactive | inactive | 27.7 µM (active) and 11.9 µM (active) | -2.63% (inactive) | inactive | 7.94 µM (active) | 40.5 µM (active) and inactive | 36.1 µM (active) and 20 µM (active)
11 | CCN(CC)CCOC(=O)c1ccc(N)cc1 | inactive | inactive | inactive | inactive | inactive | -0.318% (inactive) | inactive | inactive | 5.95 µM (active) and 15.5 µM (active) | inactive
12 | CCc1cc(C(N)=S)ccn1 | inactive | inactive | inactive | inactive | – | – | – | – | – | –
13 | O=C(OCc1ccccc1)c1ccccc1 | inactive | inactive | inactive | inactive | inactive | 0.688% (inactive) | inactive | inactive | inactive | 31.8 µM (active) and 39.9 µM (active) and 17.4 µM (active)
14 | Oc1cccc(O)c1 | 42 µM (active) and inactive | inactive | inactive | inactive | 47.1 µM (active) and inactive | -3.43% (inactive) | inactive | inactive | inactive | inactive
15 | COc1ccccc1O | inactive | inactive | inactive | inactive | inactive | -3.23% (inactive) | inactive | inactive | inactive | inactive
16 | NC(=O)NO | inactive | inactive | inactive | inactive | – | – | – | – | – | –
17 | C[C@]12CC[C@@H]3c4ccc(O)cc4CC[C@H]3[C@@H]1CCC2=O | inactive | inactive | inactive | inactive | – | – | – | – | – | –
18 | Cn1cnc2c1c(=O)[nH]c(=O)n2C | inactive | inactive | inactive | inactive | – | – | – | – | – | –
19 | O=c1cc[nH]c(=O)[nH]1 | inactive | inactive | inactive | inactive | inactive | -0.198% (inactive) | inactive | inactive | inactive | inactive

Row | Compound | Potency [1] | Potency [2] | outcome [3] | Potency [4] | Potency [5] | max activation [6] | Potency [7] | Potency [8] | Potency [9] | Potency [10]
20 | CC1=NN(c2ccccc2)C(=O)C1 | inactive | inactive | inactive | inactive | inactive | -4.19% (inactive) | 25.1 µM (active) | inactive | 31.9 µM (active) and inactive | 71.4 µM (active) and inactive
21 | N[C@@H](Cc1c[nH]c2ccc(O)cc12)C(=O)O | inactive | inactive | inactive | inactive | inactive | -0.341% (inactive) | 4.47 µM (active) | inactive | 34.6 µM (active) | inactive
22 | C/C=C/c1ccc(O)c(OC)c1 | inactive | inactive | inactive | inactive | inactive | 6.95% (inactive) | inactive | inactive | inactive | 7.96 µM (active) and 39.9 µM (active) and 8.71 µM (active)
23 | Cc1c(N(C)CS(=O)(=O)O)c(=O)n(-c2ccccc2)n1C | inactive | inactive | inactive | inactive | inactive | -2.23% (inactive) | inactive | inactive | inactive | –
24 | CCCCC/C(C=O)=C\c1ccccc1 | inactive | inactive | inactive | inactive | inactive | -0.992% (inactive) | inactive | inactive | 63.4 µM (active) and inactive | 35.6 µM (active) and 39.9 µM (active) and inactive
25 | C#C[C@]1(O)CC[C@H]2[C@@H]3CCC4=CC(=O)CC[C@@H]4[C@H]3CC[C@@]21CC | inactive | inactive and 54.5 µM (active) | inactive | inactive | 8.65 µM (active) and 54.5 µM (active) and 24.3 µM (active) | -1.1% (inactive) | inactive | inactive | inactive | 2.83 µM (active) and 5.64 µM (active) and 2.45 µM (active)
26 | CCCCCCCCCCCCCC(=O)OC(C)C | inactive | inactive | inactive | inactive | inactive | -1.74% (inactive) | inactive | inactive | inactive | inactive
27 | NC(N)=NC(N)=NCCc1ccccc1 | inactive | inactive | inactive | inactive | inactive | -11.7% (inactive) and -9.14% (inactive) | inactive | inactive | 5 µM (active) and 10 µM (active) and 8.71 µM (active) | inactive
28 | C[C@]12C[C@H](O)[C@H]3[C@@H](CCC4=CC(=O)CC[C@@]43C)[C@@H]1CC[C@@H]2C(=O)CO | inactive | inactive | inactive | inactive | 8.65 µM (active) and 38.6 µM (active) | -5.48% (inactive) | inactive | inactive | inactive | –
29 | OC[C@@H](O)[C@@H](O)[C@H](O)[C@H](O)CO | inactive | inactive | inactive | inactive | inactive | -0.524% (inactive) | inactive | inactive | inactive | inactive
30 | CCOC(=O)C(C)(C)Oc1ccc(Cl)cc1 | inactive | inactive | inactive | inactive | inactive | – | – | – | – | –
31 | CN(C)Cc1cc(CN(C)C)c(O)c(CN(C)C)c1 | inactive | inactive | inactive | inactive | inactive | – | – | – | 79.6 µM (active) and inactive | inactive
32 | COc1cc2c(c(OC)c1OC)-c1ccc(OC)c(=O)cc1[C@@H](NC(C)=O)CC2 | inactive | 381 nM (active) and 43.3 nM (active) and 298 nM (active) | inactive | inactive | 2.14 µM (active) and 5.4 nM (active) | – | – | – | inactive | inactive
33 | CC(=O)OC/C=C(C)/C=C/C=C(C)/C=C/C1=C(C)CCCC1(C)C | inactive | 66.9 µM (active) and 68.6 µM (active) and inactive | inactive | inactive | 59.6 µM (active) and 34.4 µM (active) and 15 µM (active) | – | – | – | 34.7 µM (active) and inactive | 39 µM (active) and 35.6 µM (active)
34 | CCCCOC(=O)CCCCCCCCC(=O)OCCCC | inactive | inactive | inactive | inactive | inactive | – | – | – | inactive | inactive
35 | Nc1ccc(N=Nc2ccccc2)c(N)n1 | inactive | 48.8 µM (active) and 48.6 µM (active) and 26.6 µM (active) | inactive | 21.1 µM (active) | 27.4 µM (active) and 27.3 µM (active) and 6.68 µM (active) | – | – | – | 40.1 µM (active) and 35.6 µM (active) and 12.3 µM (active) | 20.1 µM (active) and 28.3 µM (active) and 9.77 µM (active)
36 | C=CCOC(=O)CC(C)C | inactive | inactive | inactive | inactive | inactive | – | – | – | inactive | inactive
37 | CC(C)Cc1ccc(C(C)C(=O)O)cc1 (configuration not stated) | inactive | inactive | inactive | inactive | inactive | – | – | – | inactive | inactive
